12-hLO inh: inhibitors of human 12-lipoxygenase (ALOX12) | Potency, µM (series often up to 57.1 µM), for inactives: at the highest dose activity change, negative = inhibition, actives largely listed as inhibitors | 150,000 tested, 0.12% active | P18054 | purified 12-hLO, xylenol orange hydroperoxide absorbance; note: potency is the fitted concentration of half-maximal effect; nearly all actives have a fitted effect of over 55% in size
Target sequence (P18054 whole entry, looked up): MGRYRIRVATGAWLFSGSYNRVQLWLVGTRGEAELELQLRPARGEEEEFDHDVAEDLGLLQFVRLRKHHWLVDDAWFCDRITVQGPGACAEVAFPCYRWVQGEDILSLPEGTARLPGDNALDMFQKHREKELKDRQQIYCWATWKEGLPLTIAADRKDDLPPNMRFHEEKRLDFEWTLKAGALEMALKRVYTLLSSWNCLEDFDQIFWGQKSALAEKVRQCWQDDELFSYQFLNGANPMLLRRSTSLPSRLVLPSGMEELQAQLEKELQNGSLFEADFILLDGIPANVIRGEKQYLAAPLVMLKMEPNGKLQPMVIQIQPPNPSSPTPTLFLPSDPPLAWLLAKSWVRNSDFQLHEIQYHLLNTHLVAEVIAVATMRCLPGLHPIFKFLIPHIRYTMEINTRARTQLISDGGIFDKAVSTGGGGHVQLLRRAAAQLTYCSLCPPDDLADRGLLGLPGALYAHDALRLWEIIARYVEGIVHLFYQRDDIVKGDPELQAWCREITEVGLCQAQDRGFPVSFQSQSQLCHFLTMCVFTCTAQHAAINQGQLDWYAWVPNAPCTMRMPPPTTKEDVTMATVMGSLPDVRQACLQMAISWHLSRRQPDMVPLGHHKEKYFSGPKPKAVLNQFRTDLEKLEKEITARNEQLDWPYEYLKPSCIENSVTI
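Hydroperoxide formation by human 12-lipoxygenase from 40 uM arachidonic acid was followed colorimetrically via ferric-xylenol orange complex, using the 573/405 nm absorbance ratio. Enzyme concentration was 150 nM, with 30 min reaction at room temperature.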
ALDH1A1 block: inhibitors of human aldehyde dehydrogenase 1A1; P00352; Purified ALDH1A1, NADH fluorescence, propionaldehyde substrate; Potency, µM (highest dose often 75.3 µM), for inactives: at the top dose activity, negative = inhibition, most hits filed as inhibitors; 220,000 tested, 7.3% active; AID 1030; active = well fitted inhibition curve with a large enough effect, not every such curve was filed as active; inconclusive = small, poorly fitted or top-dose-only effect, or another doubt; inactive = no such curve, though single readings can be large or run the other way;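 note: potency is the fitted concentration of half-maximal effect; plate controls were no enzyme wells and a reference inhibitor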
HPGD block: HPGD (human) dehydrogenase inhibition; 150,000 tested, 4.3% active; P15428; AID 894; Potency, µM, for inactives: at the highest dose activity change, negative = inhibition, usual class: inhibitors; purified HPGD, NADH fluorescence kinetic, PGE2 substrate; active = well fitted inhibition curve with a large enough effect, not every such curve was filed as active; inconclusive = small, poorly fitted or top-dose-only effect, or another doubt; inactive = no such curve, though single readings can be large or run the other way; note: potency is the fitted concentration of half-maximal effect
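20 nM HPGD preincubated 15 min at room temperature with compound in 50 mM Tris-HCl pH 8, 0.01% Tween 20. Started with 1 mM NAD+ and 30 uM prostaglandin E2; NADH fluorescence (360/450 nm) read 5 times over 30-s intervals, last minus first.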
IMPase Li cell: IMPase inhibition in cells with lithium potentiation. AID 1457. CHO-M1 cells, IP1 TR-FRET (IP-One), carbachol + lithium. Potency, µM (doses to about 59.4 µM), for inactives: at the highest dose activity, negative = IMPase inhibition, hits mostly inhibitors. 210,000 tested, 0.35% active;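 note: IP1 builds up when IMPase is blocked and the TR-FRET signal falls; potency is the fitted concentration of half-maximal effect; plate controls were basal vehicle for no effect and high inhibitor control for full effect; nearly all actives have a fitted effect of over 50% in size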
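IP1 accumulation measured by competitive TR-FRET in lysed CHO-M1 cells after 30 min compound exposure at 37C, with a small lithium addition to potentiate weak responses. Hill-equation AC50 from ratio and donor-channel data.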
PNC assembly inh: inhibitors of perinucleolar compartment assembly; PC3M PTB-GFP, PNC prevalence imaging, 16 h; hits give low values; activity change (PNC), negative = inhibition, % at 10 µM; 140,000 tested, 3.1% active;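 active = readout at or below -70, meaning at least 70% loss of cells showing the perinucleolar compartment, a nuclear body marking cancer cells; inconclusive = readout between -30 and a set limit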;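 note: plate controls were DMSO wells for no effect and camptothecin positive control wells for full effect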
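Read-out is percentage of cells bearing a perinucleolar compartment, from automated 20x imaging of fixed, Hoechst-stained PC3M PTB-GFP cells. Cells were seeded 4 h, then exposed 16 h to compound (23 nl of library stock) in duplicate plates.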
IMPase inh: membrane-permeable compound that blocks inositol monophosphatase | P97697 | CHO-M1 cells, IP1 accumulation, HTRF TR-FRET ratio | inhibition (IP1 accumulation), % at 46.1 µM | 120,000 tested, under 10 active | AID 901; active = well fitted curve in the direction sought with a large enough effect in the signal ratio, not every such curve was filed as active; inconclusive = small, poorly fitted or top-dose-only effect, or a change in a side signal; inactive = no such curve, though single readings can be large or run the other way; the % refers to the signal ratio;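 note: cells stimulated with carbachol in lithium chloride buffer; plate controls were DMSO basal wells for no effect and reference inhibitor wells for full effect; higher means more IMPase inhibition seen as more IP1 and lower FRET ratio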
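CHO-M1, 2000 cells/well, cultured 16–30 h; cpd up to 46 uM; carbachol (50 uM solution, stimulation buffer w/ 50 mM LiCl, pH 7.4), 30 min 37C; IP-One TR-FRET, 10 min RT; Ex 320/Em 665, 620; Hill-fit AC50.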
An asterisk follows results filed as active; [ ] = remark or other dose. Most compounds without a hit are left out; they make up all but 11% or so of the library. Unless noted, calls come from the whole dose curve; as a rule, active = well fitted curve in the direction sought with a large enough effect; inconclusive = small, poorly fitted or top-dose-only effect, or another doubt; inactive = no such curve, though single readings can be large; an effect the other way counts as inactive or inconclusive. Unless noted, % is set by controls: 0 for no effect and ±100 for the full control effect.

How did O=C1/C(=C/c2cc([N+](=O)[O-])ccc2Cl)N2CCC1CC2 do in these assays?
12-hLO inh: 1.0%; ALDH1A1 block: inconclusive; HPGD block: -8.0%; IMPase Li cell: 11.6%[38.3 µM]; PNC assembly inh: -10.8; IMPase inh: 8.0

How did Cc1ccc(Cl)cc1N1CCN(CCN)CC1 do in these assays?
12-hLO inh: 7.2%; ALDH1A1 block: 28.2µM*; HPGD block: 9.4%; IMPase Li cell: 22.3%[38.3 µM]; PNC assembly inh: 0.2; IMPase inh: -17.7

How did O=c1[nH]cnc2[nH]cc(CN3CCCCC3)c12 do in these assays?
12-hLO inh: 7.6%[11.4 µM]; ALDH1A1 block: 4.3%[13.5 µM]; HPGD block: -0.1%; IMPase Li cell: -0.3%

How did O=C(Nc1ccc(OC(=O)N2CCCC2)cc1)N1CCOCC1 do in these assays?
12-hLO inh: -13.2%; ALDH1A1 block: 3.6%; HPGD block: -9.3%; IMPase Li cell: -0.5%; PNC assembly inh: -100.0*; IMPase inh: 5.4

What do the screens show for `COc1cc2[nH]c(=O)n(-c3ccc(C)cc3)c(=O)c2cc1OC`?
12-hLO inh: -0.5%; ALDH1A1 block: inconclusive; HPGD block: inconclusive; IMPase Li cell: -4.7%[38.3 µM]; PNC assembly inh: -24.9; IMPase inh: 3.5

How did c1ccc2c(c1)Sc1ccccc1N2C[C@H]1CN2CCC1CC2 do in these assays?
12-hLO inh: -1.6%[11.4 µM]; ALDH1A1 block: 11.8%[13.5 µM]; HPGD block: -1.7%; IMPase Li cell: 24.5%

What do the screens show for `CCOC(=O)C1CCN(/C=C2/C(=O)NC(=O)N(Cc3ccco3)C2=O)CC1`?
12-hLO inh: 2.6%; ALDH1A1 block: 3.55µM*; HPGD block: -14.2%; IMPase Li cell: -0.5%[38.3 µM]; PNC assembly inh: inconclusive; IMPase inh: 1.7

What do the screens show for `Cc1cc(NC(=O)CCl)no1`?
ALDH1A1 block: 12.6µM*; IMPase Li cell: 6.0%

Results for CCN(CC)c1ccc(C=C2C(=O)NC(=S)NC2=O)cc1 ?
ALDH1A1 block: 0.112µM*

How did Cc1ccc(/C=C2\C(=O)NC(=O)N(CCc3ccc(F)cc3)C2=O)o1 do in these assays?
12-hLO inh: -20.5%; ALDH1A1 block: 5.01µM*; HPGD block: 3.55µM*; IMPase Li cell: 20.8%; PNC assembly inh: inconclusive; IMPase inh: -0.5

How did ClC(Cl)c1ccccc1 do in these assays?
12-hLO inh: -0.7%; ALDH1A1 block: -6.6%; HPGD block: -1.3%; IMPase Li cell: 8.1%

How did N#C/C(=C\c1ccc(O)c(O)c1)C(=O)NCCCNC(=O)/C(C#N)=C/c1ccc(O)c(O)c1 do in these assays?
12-hLO inh: inconclusive; ALDH1A1 block: inconclusive; HPGD block: 15.8µM*; IMPase Li cell: 51.2%; IMPase inh: 23.2

What do the screens show for `C[N+]1(C)C2CCC1CC(OC(=O)c1c[nH]c3ccccc13)C2` (centres undefined)?
ALDH1A1 block: 22.4µM*; HPGD block: -25.7%; IMPase Li cell: 18.3%

Results for Cc1cc(N2CCOCC2)ccc1/C=C1\C(=O)NC(=O)N(c2ccccc2)C1=O ?
ALDH1A1 block: inconclusive; IMPase Li cell: 3.4%

Results for Cc1ccc(-n2c(C)cc(/C=C3/C(=O)NC(=O)N(Cc4ccco4)C3=O)c2C)cc1 ?
12-hLO inh: -3.7%; ALDH1A1 block: 14.1µM*; HPGD block: inconclusive; IMPase Li cell: 13.5%; PNC assembly inh: 13.1; IMPase inh: -7.8

What do the screens show for `C=CCN1C(=O)C2(C(C(=O)OCC)=C(N)Oc3ccccc32)c2c1c1ccccc1oc2=O` (centres undefined)?
12-hLO inh: -16.8%; ALDH1A1 block: 0.398µM*; HPGD block: -8.3%; IMPase Li cell: 21.8%[38.3 µM]; PNC assembly inh: -14.6; IMPase inh: 12.2

What do the screens show for `COc1ccc(-n2c(=S)[nH]c3c(sc(=S)n3-c3ccccc3)c2=O)c(OC)c1`?
ALDH1A1 block: 3.16µM*; IMPase Li cell: -4.8%

Results for CC(C)C(C)/C=C/C(C)C1CCC2C3=CC=C4CC(O)CCC4(C)C3CCC21C (centres undefined) ?
12-hLO inh: -1.1%; ALDH1A1 block: inconclusive; HPGD block: -10.9%; IMPase Li cell: 9.1%

What do the screens show for `Cc1c(C(=O)c2cccc3ccccc23)c2cccc3c2n1[C@@H](CN1CCOCC1)CO3`?
12-hLO inh: -0.5%[0.00818 µM]; ALDH1A1 block: inconclusive; HPGD block: -1.4%; IMPase Li cell: 1.2%
